The panel holds about 83,000 compounds, 20% with a hit somewhere; the sample as a whole holds those more often.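 48-hour exposure, single concentration, 96-well plates; percent growth endpoint where 0 means no net growth. Active: below 10.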 A number with no mark means an inactive call. The source made the active and inactive calls.

Some test systems named below: NCI-H23 lung; NCI-H226 lung; NCI-H322M lung; HOP-62 NSCLC; NCI-H460 lung; HOP-92 NSCLC; NCI-H522 lung; A549/ATCC NSCLC; 786-0 renal; COLO 205 colon; DU-145 prostate; K-562 leukemia; MALME-3M melanoma; MDA-MB-231 breast; RXF 393 renal; SF-268 CNS; SF-295 CNS; SF-539 CNS; UACC-257 melanoma; M14 melanoma.
Experiment in all cases: NCI-60 one-dose screen, 48 h (100 = growth as untreated, 0 = no growth, -100 = all killed)
Common to all, as to conditions: 10 µM unless noted

`COC(=O)c1c(C)[nH]c(/C=C2\N=C(c3ccc[nH]3)C=C2OC)c1C`: the growth in the assay on NCI-H23 lung is 10%; in the assay with NCI-H226 lung it was -16% (active); in the assay with NCI-H322M lung, -2.96% (active); in the assay on HOP-62 NSCLC it was -17.5% (active); with NCI-H460 lung it was 4.82% (active); in the assay on HOP-92 NSCLC it was -41.8% (active). For the same compound, the growth was -60.1% (active) in the assay on NCI-H522 lung; -24.4% (active) in the assay on A549/ATCC NSCLC; -27.7% (active) in the assay with 786-0 renal; -54.2% (active) in the assay with COLO 205 colon; 9.5% (active) in the assay on DU-145 prostate; 4.3% (active) in the assay with K-562 leukemia. Further, the growth with MALME-3M melanoma was -69.3% (active); in the assay on MDA-MB-231 breast, -40.2% (active); with RXF 393 renal it was -33.9% (active); in the assay on SF-268 CNS, 18.3%; in the assay on SF-295 CNS, -56.7% (active); in the assay on SF-539 CNS it was -59.7% (active). Moreover, the growth in the assay with UACC-257 melanoma is -49% (active); in the assay on M14 melanoma, -24% (active).

As for `CC(=O)OC[C@]12CC[C@@H](C(=O)CBr)[C@@H]1[C@H]1CC[C@@H]3[C@@]4(C)CCCNC(C)(C)[C@@H]4CC[C@@]3(C)[C@]1(C)CC2`, the growth with NCI-H23 lung is -64.3% [100 µM] (active); in the assay on NCI-H226 lung, -20.3% [100 µM] (active); in the assay on NCI-H322M lung, -100% [100 µM] (active); in the assay on HOP-62 NSCLC, -86.8% [100 µM] (active); in the assay with NCI-H460 lung, -66.7% [100 µM] (active); in the assay on HOP-92 NSCLC, -76.7% [100 µM] (active). In addition, the growth in the assay on NCI-H522 lung is -81.4% [100 µM] (active); with A549/ATCC NSCLC, -69.7% [100 µM] (active); in the assay on 786-0 renal, -74.3% [100 µM] (active); in the assay on COLO 205 colon it was -59.3% [100 µM] (active); with DU-145 prostate, -94.7% [100 µM] (active); in the assay with K-562 leukemia, 5.86% [100 µM] (active). For the same compound, the growth with MALME-3M melanoma was -75.7% [100 µM] (active); in the assay on MDA-MB-231 breast it was -71.8% [100 µM] (active); with RXF 393 renal, -81.9% [100 µM] (active); in the assay with SF-268 CNS, -65.5% [100 µM] (active); in the assay with SF-295 CNS, -85.4% [100 µM] (active); in the assay on SF-539 CNS it was -81.4% [100 µM] (active). In addition, the values for the growth in the assay with UACC-257 melanoma and in the assay with M14 melanoma were -76.6% [100 µM] (active) and -48.5% [100 µM] (active), respectively.

`Cc1cccc([N+](=O)[O-])c1I`: the growth in the assay with NCI-H23 lung was 105%; with NCI-H226 lung, 102%; with NCI-H322M lung it was 112%; in the assay with HOP-62 NSCLC, 101%; in the assay on NCI-H460 lung, 111%; in the assay with HOP-92 NSCLC, 87.4%. Further, the growth in the assay on NCI-H522 lung is 93.8%; in the assay on A549/ATCC NSCLC, 102%; in the assay on 786-0 renal it was 108%; in the assay on COLO 205 colon, 110%; in the assay with DU-145 prostate, 116%; with K-562 leukemia, 141%. Further, the growth in the assay with MALME-3M melanoma is 116%; in the assay with MDA-MB-231 breast it was 102%; in the assay with RXF 393 renal it was 111%; in the assay with SF-268 CNS it was 105%; with SF-295 CNS it was 101%; in the assay on SF-539 CNS, 105%. In addition, the values for the growth in the assay on UACC-257 melanoma and with M14 melanoma were 96.7% and 108%, respectively.

Turning to `CC1(C)CC[C@]2(C(N)=O)CC[C@]3(C)C(=CC[C@@H]4[C@@]5(C)C/C(=C/c6ccncc6)C(=O)C(C)(C)[C@@H]5CC[C@]43C)[C@@H]2C1`, the growth was -34.4% [100 µM] (active) in the assay on NCI-H23 lung; -48.3% [100 µM] (active) with NCI-H226 lung; -100% [100 µM] (active) with NCI-H322M lung; -63.3% [100 µM] (active) in the assay on HOP-62 NSCLC; -48.9% [100 µM] (active) in the assay with NCI-H460 lung; -64.7% [100 µM] (active) with HOP-92 NSCLC. The growth in the assay on NCI-H522 lung is -67.4% [100 µM] (active); in the assay on A549/ATCC NSCLC it was -54.2% [100 µM] (active); in the assay with 786-0 renal, -41.2% [100 µM] (active); in the assay on COLO 205 colon, -55.3% [100 µM] (active); in the assay with DU-145 prostate, -36.4% [100 µM] (active); in the assay with K-562 leukemia it was 3.83% [100 µM] (active). For the same compound, the growth in the assay on MALME-3M melanoma was -84.9% [100 µM] (active); with MDA-MB-231 breast, -75% [100 µM] (active); in the assay with RXF 393 renal, -52.5% [100 µM] (active); in the assay on SF-268 CNS it was -37.2% [100 µM] (active); in the assay with SF-295 CNS it was -64.4% [100 µM] (active); with SF-539 CNS it was -68.1% [100 µM] (active). Besides, the results for the growth in the assay with UACC-257 melanoma and in the assay on M14 melanoma were -58.6% [100 µM] (active) and -24.4% [100 µM] (active), respectively.

For `Cc1cccc(C[C@H](NC(=O)Nc2ccc(Cl)cc2F)C(=O)N[C@@H]2C(=O)N3C[C@H](O)C[C@H]3C(=O)N3CCN(C)C[C@H]3C(=O)N[C@@H](C)C(=O)N3C[C@H](C)C[C@H]3C(=O)O[C@H]2C)c1`, the growth in the assay on NCI-H23 lung was 35.3%; in the assay with NCI-H226 lung it was 45.2%; with NCI-H322M lung it was 65.7%; with HOP-62 NSCLC, 34.3%; with NCI-H460 lung, 27.7%; in the assay on HOP-92 NSCLC it was 33.2%. Besides, the growth in the assay on NCI-H522 lung was 33.2%; with A549/ATCC NSCLC, 35.6%; with 786-0 renal, 66.6%; in the assay on COLO 205 colon, 11.2%; in the assay with DU-145 prostate, 36.3%; with K-562 leukemia it was 24.4%. Further, the growth in the assay with MALME-3M melanoma was 42.9%; with MDA-MB-231 breast it was 22.4%; in the assay on RXF 393 renal, 81.7%; in the assay on SF-268 CNS, 30%; with SF-295 CNS it was 19.7%; in the assay on SF-539 CNS, 53.8%. Moreover, the growth with UACC-257 melanoma is 22.6%; in the assay with M14 melanoma it was 63.5%.

As for `COc1ccc2nc3c(cc2c1)C(=O)CC(C(F)(F)F)C3` (stereo not given), the growth is 50.5% with NCI-H23 lung; 39.8% with NCI-H226 lung; 37.4% in the assay with NCI-H322M lung; 47.7% in the assay with HOP-62 NSCLC; 10.5% with NCI-H460 lung; 66.2% in the assay with HOP-92 NSCLC. In addition, the growth with NCI-H522 lung was 31.1%; in the assay with A549/ATCC NSCLC, 39.3%; in the assay on 786-0 renal, 53.7%; with COLO 205 colon it was 9.86% (active); in the assay on DU-145 prostate, 4.31% (active); in the assay with K-562 leukemia, 16.7%. Also, the growth in the assay on MALME-3M melanoma is 49.6%; with MDA-MB-231 breast, 60%; in the assay on RXF 393 renal, -1.91% (active); with SF-268 CNS, 57.4%; in the assay with SF-295 CNS it was 45.3%; in the assay on SF-539 CNS, 22.6%. The growth in the assay with UACC-257 melanoma was 82%; in the assay with M14 melanoma it was 8.65% (active).

Turning to `Nc1nc(Cl)c2ncn(Cc3cc4c(cc3I)OCO4)c2n1`, the growth is 75.2% with NCI-H23 lung; 85.8% in the assay on NCI-H226 lung; 65.4% in the assay on NCI-H322M lung; 36.1% with HOP-62 NSCLC; 18% in the assay on NCI-H460 lung; 82.4% in the assay on HOP-92 NSCLC. Also, the growth with NCI-H522 lung is 14.7%; in the assay with A549/ATCC NSCLC, 45.6%; in the assay with 786-0 renal, 44.4%; in the assay with COLO 205 colon, 21.1%; in the assay on DU-145 prostate it was 52.8%; in the assay with K-562 leukemia, 15.9%. Moreover, the growth in the assay on MALME-3M melanoma is 63.7%; in the assay with MDA-MB-231 breast it was 40.9%; with RXF 393 renal, 66.3%; in the assay with SF-268 CNS it was 62.1%; with SF-295 CNS, 42.5%; in the assay on SF-539 CNS, 46.5%. Moreover, the growth was 81.4% in the assay on UACC-257 melanoma and 76% in the assay on M14 melanoma.

The record behind these values is PubChem BioAssay (NCI).
